PubChem BioAssay AID1347120 (National Center for Advancing Translational Sciences (NCATS), 2019)
The whole screen tested about 390,000 compounds, of which about 930 (0.24%) were called active. Inconclusive results (about 5%) are left out. This is one part of a sample in which actives are shown more often than they occur. The call rests on the fitted dose curve; in most records, active means well fitted activation curve with a large enough effect; inconclusive means small, poorly fitted or top-dose-only effect; inactive means no such curve, though single readings can be large or run the other way.

Experiment: qHTS for Suppressors of FUS Proteinopathy: Primary screen using FUS-linked yeast assay; further: nearly all actives have a fitted effect of over 55% in size;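 on growth rescue (activation): plate controls were DMSO vehicle for no effect and reference control for full effect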
Conditions: S. cerevisiae FUS-expressing, OD600, 24 h; Potency: growth rescue; series mostly up to 76.6 µM; growth rescue (activation): at the top concentration
Source text: Several widespread neurodegenerative diseases, including Alzheimer disease, Huntington disease, Frontotemporal Lobar Degeneration (FTLD) and Amyotrophic Lateral Sclerosis (ALS), share a common pathological feature, namely accumulation of specific protein aggregates in diseased tissue. These diseases which is associated with protein misfolding (proteinopathies) have become increasingly problematic as the population ages and life expectancies are extended. Most proteinopathies are currently incurable, a situation confounded by the fact that the basis of neurodegeneration is generally poorly understood. There exists urgent and significant need to find therapeutics that can inhibit the toxicity associated with protein aggregation. A novel approach to understand the underlying mechanisms of neurodegenerative diseases has recently emerged in which the disease conditions are modeled in the yeast (Saccharomyces cerevisiae), a tractable eukaryotic organism with conserved protein quality control mechanisms. Yeast offers quick and reliable genetic manipulations and can be easily tailored to high-throughput screening (HTS).
For this project, a yeast model of the FUS proteinopathies (a spectrum of neurodegenerative diseases that include ALS and a subtype of FTLD) was generated and employed. The cytoplasmic accumulation of the DNA/RNA-binding protein FUS (also known as TLS) is causative to both familial and sporadic forms of ALS and FTLD. This yeast model recapitulates neuronal pathology by showing severe cytotoxicity associated with cytoplasmic accumulation of FUS aggregates and a specific interaction between FUS and TDP-43, another ALS-associated protein. […] Specifically, the cellular accumulation of misfolded FUS that disrupts RNA homeostasis in both yeast and higher eukaryotes. This model was validated to be suitable for quantitative HTS (qHTS) use for finding genetic or chemical factors that restore growth. […] Identified compounds that inhibits FUS-yeast toxicity is flagged, re-acquired, and validated for further investigation and optimization.
NIH Chemical Genomics Center [NCGC]
NIH Molecular Libraries Probe Production Centers Network [MLPCN]
Assay Submitter (PI): Frank Shewmaker PhD, Uniformed Services University of the Health Sciences
Compound CP55940 was used as the positive control. Column 1 was treated with CP55940 titration from 92uM (final concentration, 1:2 dilution), while Column 2 was treated with top dose 92uM. Columns 3 and 4 were treated with DMSO only as negative control to assess background and noise signal.
Four hundred fifty microliter of cultured yeast (in 20mL rich medium) provided by Dr. Shewmaker lab was incubated at 30C at 99% humidity for 3hr. The culture was then spun down at 4000rpm for 5min and the cell pellet was resuspended in 2mL of Sdmin Media + ALU(330) + 2.5% Raffinose. One hundred microliter of the suspension was added to 900uL of water and OD of the solution was obtained. Twenty mL of responding medium (provided by Shewmaker lab) + 2.5% raffinose was added to ensure cell density of 0.1; the solution was incubated overnight. Working cell solution (FUS-yeast in Sdmi + Sdmi + 1X ALU + 2% galactose media) was prepared (final OD at 0.005) and 3uL was dispensed in a 1536-well Aurora high based clear bottom assay plates. Controls and library compounds (at various final concentrations from 40uM to 0.32uM) were added using a 1536-well pin array using the Kalypsys pin-tool. The plates were then incubated for 24hrs in a cell-culture incubator (30C; 99% humidity). Absorbance at 600nm was then read using the PerkinElmer ViewLux plate reader.
Potency means the concentration at half of the fitted maximal effect.

Growth rescue (activation), inactive:
Cc1ccc(NC(=O)c2cc(S(=O)(=O)NCCC3=CCCCC3)ccc2F)cc1C 15.8%
Cc1ccc2[nH]c(=O)c(CN(CC3COCCO3)C(=O)Nc3ccccc3C)cc2c1 (stereo unspecified) -6.95%
Cc1nnc(N2CCC(C(=O)Nc3ccc(F)cc3)CC2)c2nn(-c3ccc(Cl)cc3)c(C)c12 9.53%
CN(Cc1ccccc1)C(=O)CCS(=O)(=O)c1cc(Br)cc2c1N(C(=O)C1CC1)CC2 43.2%
Cc1ccc(Nc2ccc3cc(S(=O)(=O)N4CCCCC4)ccc3n2)cc1F -5.75%
CCc1cc2c(cc3c(=O)n(CC(=O)NCCc4ccc(OC)c(OC)c4)ncn32)s1 0.833%
O=C(CSc1nccn1C1CCCC1)Nc1cc(C(F)(F)F)ccc1Cl 9.55%
CCOc1ccc(-c2cc3c(=O)n(CC(=O)NCc4ccc(OC)cc4)ccn3n2)cc1 -11.9%
Cc1ccc2[nH]c(=O)c(CN(CCCN(C)C)C(=O)Nc3cccc(Cl)c3)cc2c1 19.3%
O=C(COc1ccccc1Cl)Nc1ccc2nc(SCC(=O)N3CCCC3)sc2c1 12.6%
CCN(CC(=O)Nc1cccc(S(N)(=O)=O)c1)Cc1nc2ccccc2c(=O)[nH]1 -6.78%
COc1ccc(-c2cn3c(n2)sc2cc(C(=O)Nc4ccc(F)cc4)ccc23)cc1 0.0987%
Cc1cccc(NC(=O)c2ccc(F)c(S(=O)(=O)N(C)C3CCCCC3)c2)c1 35.4%
COc1ccc(CC(=O)NCCc2sc3nc(-c4ccc(OC)cc4)nn3c2C)cc1 -0.404%
Cc1ccc(C)c(Cn2c(CCCNC(=O)C3CCCCC3)nc3ccccc32)c1 -6.7%
O=C(CSc1nc2nccnc2c(=O)n1CCc1c[nH]c2ccccc12)Nc1ccccc1F -9.63%
Cn1c(=O)c(=O)n(C)c2cc(NC(=O)c3ccccc3Br)ccc21 -10.8%
COc1ccc(Cc2nc3ccc(C(=O)NCc4ccccc4C)cc3o2)cc1 6.51%
CCCCn1c(N)c(N(CCC(C)C)C(=O)COC(=O)c2ccc(CC)cc2)c(=O)[nH]c1=O 35.6%
Cc1nn(C(C)C(=O)Nc2ccc(C(C)C)cc2)c(=O)c2c1sc1ccccc12 (stereo unspecified) -11.1%
COc1cccc(-n2c(=O)c3c(C)c(C(=O)N(C)C)sc3n(Cc3cccc(C)c3)c2=O)c1 17.2%
CCCn1c2ccccc2c2cnn(CC(=O)NCC3CCN(Cc4ccc(C)cc4)CC3)c(=O)c21 -0.459%
CCN(CCCNC(=O)c1cc(Nc2ccc(OC)cc2)nc2ccccc12)c1cccc(C)c1 2.94%
O=C(Nc1cc(C(F)(F)F)ccc1Cl)c1cc2nc(-c3ccc4c(c3)OCO4)cc(C(F)(F)F)n2n1 10.3%
CCCCOc1ccc(C(=O)N2CC(=O)Nc3ccc(Br)cc3C2c2ccc(F)cc2)cc1 (stereo unspecified) 41.7%
CCN(CC)c1nn2c(=O)c(C(=O)NCCc3ccccc3)cnc2s1 17.5%
Cc1ccc(Nc2cc(=O)n(C3CCCCC3)c(=O)[nH]2)cc1C 2.44%
Cc1cc(NC(=O)C2CCC(CNS(=O)(=O)c3ccc(Br)s3)CC2)ccc1Br (stereo unspecified) -10.7%
Cc1ccc(C)c(N2CCN(CCCNC(=O)Nc3ccc(Cl)cc3)CC2)c1 20.1%
Cc1ccc(CNC(=O)CCC(=O)N2Cc3ccccc3Oc3ncccc32)cc1 -4.72%
CCN(c1ncnc2c1cnn2-c1ccc(C)cc1)C1CCCCC1 -6.13%
COC(=O)Cc1csc(/N=C/c2c(O)n(-c3cccc(C(F)(F)F)c3)c(=O)c3ccccc23)n1 -14.2%
CCOc1ccc(NC(=O)c2c(NC(=O)Cc3ccccc3)sc3c2CCCCC3)cc1 18.3%
COc1ccc(-c2cc(-c3nc(-c4cc(OC)c(OC)c(OC)c4)no3)[nH]n2)c(OC)c1 17.9%
Fc1ccc(Nc2nc(SCc3ccccc3Cl)nc3ccccc23)cc1 -4.05%
CC(C)NC(=O)Nc1cccc2c1O[C@@H](CN(C)S(=O)(=O)c1ccc(F)cc1)[C@@H](C)CN([C@H](C)CO)C2=O 21%
COC(=O)c1ccccc1NC(=O)c1ccc2c(=O)n3c(nc2c1)CCCCC3 16.4%
CCN(CC)C(=O)CSc1nc2ccsc2c(=O)n1Cc1ccccc1Cl 14%
O=C(CSc1nccn1Cc1ccc(Cl)cc1)NCc1ccccc1 17.8%
C#CCOCCOCCOCCNc1nc(N2CCOCC2)nc(N2CCN(C(=O)[C@H](Cc3ccc(O)cc3)n3cc(CCO)nn3)CC2)n1 -3.33%
Cc1ccc(CN2C(=O)SC(Nc3ccccc3)C2=O)cc1 (stereo unspecified) -7.07%
CC1CCc2sc(C(=O)N/N=C/C3CCCCC3)cc2C1 (stereo unspecified) 27.8%
COC(=O)c1ccccc1NC(=O)C(Cc1ccccc1)N1Cc2ccccc2C1=O (stereo unspecified) 20.6%
CN1C(=O)c2[nH]nc(-c3ccc(F)cc3)c2C1c1ccccn1 (stereo unspecified) -19.3%
COc1ccc(N2CCN(c3cc(C)nc4nncn34)CC2)cc1 -24.9%
CCN(CC)c1ccc(NC(=O)CN2C(=O)c3cccnc3Oc3ccc(Cl)cc32)c(C)c1 5.5%
CCOc1ccccc1NC(=O)C1CCCN(S(=O)(=O)c2cn(C)cn2)C1 (stereo unspecified) 4.87%
C#CCOCCOCCOCCNc1nc(N2CCN(C(=O)[C@H](CCC(=O)O)n3cc(C(N)CO)nn3)CC2)nc(N2CCN(C(=O)[C@H](Cc3ccc(O)cc3)n3cc(C(N)[C@H](C)CC)nn3)CC2)n1 (stereo partly specified) 11.9%
CSc1ncc(Cl)c(C(=O)Nc2ccc(S(=O)(=O)N3CCCC(C)C3)cc2)n1 (stereo unspecified) 2.88%
COc1cccc(OCCn2c(-c3ccc(Br)cc3)nc3ccccc3c2=O)c1 -5.51%
COC(=O)c1ccc(NC(=O)CCc2c(C)nn(-c3ccc(N4CCCC4)nn3)c2C)cc1 14.5%
CC(C)(C)OC(=O)C[C@@H]1C/C=C\C[C@@H](CC(=O)N(CCO)Cc2ccccc2)C(=O)N[C@H](Cc2ccccc2)COC1=O 42.3%
COc1ccc(-c2onc(C)c2C)cc1S(=O)(=O)NCCc1ccccc1 10.1%
CN1CCN(C2(CNC(=O)COc3ccc(C(C)(C)C)cc3)CCCCC2)CC1 20.4%
CCCCOc1ccc(CN2C(=O)C(=O)c3cc(Br)cc(C)c32)cc1OC 2.56%
Cc1cccc(CCNC(=O)c2ccc3c(c2)nc2n3CCC(C)C2)c1 (stereo unspecified) -6.88%
COc1ccccc1-c1cc(C(F)(F)F)nc(S(=O)(=O)CCCC(=O)Nc2ccc(F)cc2F)n1 18.6%
COCCNC(=O)c1cc(-c2cccc(Cl)c2)on1 -21.7%
CCOC(=O)N1CCC(NC(=O)c2cnn(-c3cccc(C)c3)c2C2CCN(C(=O)OC(C)(C)C)CC2)CC1 18.5%
COc1ccc(OC)c(-c2csc(-c3c(N)c(C(=O)c4ccccc4)n4ccccc34)n2)c1 14.2%
CCNC(=O)Cn1nc(C)n2c(cc3c(OC)cccc32)c1=O -9.14%
Cc1ccc(Cl)cc1N(C)C(=O)Cn1nc(Cc2cccnc2)c2ccccc2c1=O 14.5%
O=C(Nc1nc2c(s1)CCCC2)c1ccccc1F 15.6%
COc1cc(OC)c(NC(=O)c2cc(S(=O)(=O)N3CCCC3)cn2C)cc1Cl -16.3%
Cc1ccc(-n2ncc(C(=O)N(C)Cc3ccccc3)c2-n2cccc2)cc1 37.3%
COC(=O)[C@]12C[C@H](CC(=O)NCC34CC5CC(CC(C5)C3)C4)C(=O)N(Cc3ccc(Cl)cc3Cl)C1=C[C@H](COCc1ccccc1)O[C@@H]2C 31.5%
Cc1cc(N2C(=O)C(=O)/C(=C(/O)c3ccc(Cl)cc3)C2c2cccc(Br)c2)no1 (stereo unspecified) 18.5%
C#CCOCCOCCOCCNc1nc(N2CCN(C(=O)C([C@@H](C)O)n3cc([C@@H](N)CCCCN)nn3)CC2)nc(N2CCN(C(=O)[C@H](CCCCN)n3cc(CN)nn3)CC2)n1 (stereo partly specified) 1.02%
O=C1CCC/C=C\C[C@@H](CC(=O)N(CCO)Cc2ccccc2)C(=O)NCCO1 -10.1%
CCOc1cccc2sc(N3CCN(C(=O)C4CC4)CC3)nc12 4.39%
CCOc1cccc(NC(=O)CSc2ncc(-c3ccc(Cl)cc3)[nH]2)c1 17.4%
CC(C)Cc1ccc(-c2cc3nc(NCc4cccc(Cl)c4)ccn3n2)cc1 -4.06%

Potency, inactive:
O=C(CN1CCOCC1)Nc1c2c(nc3c1CCC3)CCC2

Potency, active:
COCCCNc1ccn2nc(-c3ccc(CC(C)C)cc3)cc2n1 25.1 µM
Cc1ccc(-c2csc(C(C#N)=C(O)CN3CCN(C(=O)c4ccco4)CC3)n2)cc1 28.2 µM
O=C(CN1CCOCC1)Nc1ccccc1 25.1 µM
COc1ccc(S(=O)(=O)N(C)C[C@H]2Oc3c(NC(=O)Nc4ccc5c(c4)OCO5)cccc3C(=O)N([C@H](C)CO)C[C@@H]2C)cc1 25.1 µM
CCCCCN(C(=O)CCC(=O)OCC(=O)NC1CCC(C)CC1)c1c(N)n(CCCC)c(=O)[nH]c1=O (stereo unspecified) 31.6 µM
COc1ccc2c(c1)Cc1sc(NC(=O)c3ccccc3Br)nc1-2 28.2 µM
CCOc1ccc(N=Cc2c(O)n(-c3cccc(C)n3)c(=O)c3ccccc23)cc1 8.91 µM
C#CCOCCOCCOCCNc1nc(N2CCN(C(=O)CCCCCCCCCCNC(=O)[C@H](CCCCN)n3cc(C)nn3)CC2)nc(N2CCN(C(=O)CCCCCCCCCCNC(=O)[C@H](CO)n3cc(CCCSC)nn3)CC2)n1 11.2 µM
